Source: PubChem (several laboratories)
In the library only some 4% were active in any assay of this set; here they are far more common.
Mtb UGM inh: M. tuberculosis UGM enzyme inhibitors, primary screen, biochemical, fluorescence polarization, single point. purified UGM, fluorescence polarization probe displacement. inhibition, % at 10 µM. 0.06% of 320,000 active. AID 504406, 2011; in the data active = inhibition above about 10%, passing the limit was not always enough
Target sequence (P9WIQ1 whole entry, looked up): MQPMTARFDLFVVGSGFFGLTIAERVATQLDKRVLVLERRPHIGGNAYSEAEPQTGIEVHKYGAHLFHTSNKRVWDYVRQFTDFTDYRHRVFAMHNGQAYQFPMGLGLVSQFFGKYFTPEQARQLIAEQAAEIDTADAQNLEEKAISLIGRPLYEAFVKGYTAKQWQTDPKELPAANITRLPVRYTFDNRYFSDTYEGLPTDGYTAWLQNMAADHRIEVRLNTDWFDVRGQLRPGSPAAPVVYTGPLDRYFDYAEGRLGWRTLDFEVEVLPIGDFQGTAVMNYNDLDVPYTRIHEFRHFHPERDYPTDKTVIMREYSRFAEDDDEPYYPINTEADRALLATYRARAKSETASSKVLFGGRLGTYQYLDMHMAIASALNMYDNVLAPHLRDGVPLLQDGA
Mtb FBA inh: Mtb FBA enzyme inhibitors, primary screen, biochemical, fluorescence, strain H37Rv; Fructose-bisphosphate aldolase (Mycobacterium tuberculosis (strain ATCC 25618 / H37Rv)), …; purified M. tuberculosis FBA, fluorescence read-out; inhibition, % at 1 µM; 2.3% of 360,000 active;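 note: 0% = vehicle and 100% = reference inhibitor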
RecA intein inh: Mtb RecA intein splicing inhibitors, primary screen, biochemical, fluorescence, HTS | Protein RecA (Mycobacterium tuberculosis (strain ATCC 25618 / H37Rv)), P9WHJ3 | cell-free RecA intein splicing | inhibition, % (test concentration not listed) | 0.75% of 290,000 active | AID 2221, 2009; in the data active = inhibition above about 30%;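 note: 0% = vehicle wells and 100% = reference inhibitor control wells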
GDH-TPI counter-1: GDH-TPI coupling enzyme inhibitors, primary screen, artefact control for M. tuberculosis FBA inhibitor project, biochemical, absorbance, full deck; AID 588335, 2011; inhibition, % at 4.8 µM; GDH-TPI coupled enzyme counterscreen, NADH absorbance; 1.2% of 360,000 active; in the data active = inhibition above about 30%;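 note: 0% = DMSO wells and 100% = wells lacking the enzyme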
Mtb betalactam: beta-lactam sensitization of Mtb H37Rv, H37Rv | M. tuberculosis H37Rv growth with meropenem, percent inhibition | inhibition, % at 25 µM | 0.27% of 330,000 active; call rule not given here;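 note: growth measured after seven days incubation then overnight dye step; 0% = bacteria only wells and 100% = bacteria with antibiotic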
Rv3671c inh: Rv3671c serine protease inhibitors, primary screen, biochemical, fluorescence polarization, M. tuberculosis H37Rv | inhibition, % at 5.96 µM | 0.048% of 320,000 active; in the data active = inhibition above about 38%;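 note: extracellular domain of Rv3671c used as enzyme; 0% = enzyme with DMSO and 100% = no enzyme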
Mtb FBA confirm: M. tuberculosis aldolase blockers, biochemical, fluorescence, strain H37Rv, confirmation; shares compounds with Mtb FBA inh; purified M. tuberculosis FBA, fluorescence read-out; inhibition, % at 1 µM; 78% of 5,600 active;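 note: 0% = vehicle wells and 100% = reference inhibitor wells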
GDH-TPI counter-2: GDH-TPI coupling enzyme inhibitors, artefact control for M. tuberculosis FBA inhibitor project, biochemical, fluorescence, high throughput; shares compounds with Mtb FBA inh; GDH-TPI coupled enzyme counterscreen; inhibition, % at 1 µM; AID 652141, 2013; 81% of 5,600 active; in the data active = inhibition above about 10%
* hit, by the source's call; ? = inconclusive; · = no result shown; + = active, no number. Cut-off read from the data, not from the text of the source, unless noted: active = inhibition above about 27%; inactive = the rest.

SMILES	Mtb UGM inh	Mtb FBA inh	RecA intein inh	GDH-TPI counter-1	Mtb betalactam	Rv3671c inh	Mtb FBA confirm	GDH-TPI counter-2
COc1ccccc1C(=O)NNC(=O)c1ccc(Br)cc1	-2	-1	-1	6	1	2	·	·
O=C(CSc1nnnn1-c1ccccc1)CSc1nnnn1-c1ccccc1	0	-2	-2	12	8	-8	·	·
Cc1cc(OC(C)C(=O)NCc2cccnc2)c2c(C)c(Cc3ccccc3)c(=O)oc2c1 (stereo not given)	-1	19	-2	20	-2	-9	·	·
COCc1cc(C)nc(N)c1C#N	0	29*	-1	3	-16	-4	+	+
CCc1ccc2[nH]c3nc(C)cc(C)c3c(=O)c2c1	-1	75*	-36	3	11	-9	75*	59*
CCN1CCN(c2cc(-c3ccccc3)nc3cc(-c4cccc(F)c4)nn23)CC1	-1	42*	-6	21	100	-3	76*	53*
COc1ccc(-c2cc3nc4c(c(N5CCC6(CC5)OCCO6)n3n2)CCC4)cc1	2	-2	-2	0	-2	-3	·	·
CCOC(=O)N1CCN(C(=O)c2cnn3c(C)c(Cc4ccc(C)cc4)c(C)nc23)CC1	-2	34*	2	5	-7	-2	115*	92*
COc1cccc(NC(=O)c2cccc(N3C(=O)C4C5C=CC(C5)C4C3=O)c2)c1 (stereo not given)	1	3	0	8	-3	-3	·	·
CCCCc1cc(=O)oc2cc(C)cc(OCC(=O)NCC3CCC(C(=O)O)CC3)c12 (stereo not given)	5	67*	-4	2	-7	6	0	-2
CCN1CCN(c2nc3c(C)cccn3c(=O)c2/C=C(\C#N)C(=O)NC)CC1	0	30*	-218	7	0	9	32*	20*
O=C(Nc1ccccc1Cl)c1cc[n+]([O-])cc1	-2	-2	-1	2	-6	2	·	·
Cc1cn(CC(=O)NCC2CCCO2)c(=O)[nH]c1=O (stereo not given)	·	3	·	6	·	·	·	·
N#C/C(=C\c1cccnc1)c1ccccn1	0	37*	1	4	-6	-1	45*	41*
Cc1nc2c(c(=O)n1CCC1=CCCCC1)c1nc3ccccc3nc1n2/N=C/c1ccco1	-3	9	-2	16	92	-6	·	·
CCn1nc(C)cc1C(=O)N1CCCC(Nc2ccc(C(C)C)cc2)C1 (stereo not given)	·	-1	-2	-2	·	·	·	·
O=C(COC(=O)c1ccccc1NCCO)NCCC1=CCCCC1	-2	63*	-4	3	-12	6	175*	130*
COc1ccc2cc3cc(C(=O)NCCc4ccc(OC)c(OC)c4)oc3nc2c1	-1	31*	1	45*	21	-10	54*	46*
Cc1cc(C(=O)Nc2ccc(Cl)c(S(=O)(=O)N3CCOCC3)c2)c2ccccc2n1	-4	-2	·	-4	41	-17	·	·
Cc1nn(-c2ccccc2)c2c1C(c1ccc(Br)s1)C(C#N)=C(N)O2 (stereo not given)	·	0	·	5	·	·	·	·
Nc1nc(NCCCN2CCOCC2)nc(Nc2ccc(F)cc2)c1[N+](=O)[O-]	-1	-3	0	19	-5	-6	·	·
CC(C)CCNC(=O)c1c(N)n(Cc2ccc3c(c2)OCO3)c2nc3ccccc3nc12	-2	3	-4	1	32	-7	·	·
N#Cc1ccc(-c2ccc(OCC(=O)Nc3cccnc3)cc2)cc1	-1	43*	-1	1	99	·	116*	85*
CC(C#N)(NC(=O)COC(=O)c1ccccc1NCCO)C1CC1 (stereo not given)	-2	99*	-12	11	-8	1	52*	39*
CNc1cncc(-c2cccc(C(C)=O)c2)n1	·	0	·	18	·	·	·	·
SMILES	Mtb UGM inh	Mtb FBA inh	RecA intein inh	GDH-TPI counter-1	Mtb betalactam	Rv3671c inh	Mtb FBA confirm	GDH-TPI counter-2
Cc1ccc2[nH]c3c(=O)n(Cc4ccncc4)cnc3c2c1	0	29*	-2	-2	-14	2	+	182*
C=CC[C@@H](CC(=O)N[C@@H](CO)Cc1ccccc1)C(=O)N[C@H](C)COC(=O)[C@@H](CC=C)Cc1ccc(F)cc1	-2	1	·	-4	-3	-2	·	·
O=C(CN1C(=O)NC2(CCOc3ccccc32)C1=O)c1ccc(Br)cc1 (stereo not given)	4	-1	·	11	-12	-5	·	·
Cc1[nH]n(-c2ccccc2)c(=O)c1C(c1ccccc1C(=O)O)c1c(C)[nH]n(-c2ccccc2)c1=O	0	3	-1	2	0	-2	·	·
CCCOc1ccc(/C(O)=C2/C(=O)C(=O)N(CCOC)C2c2cccnc2)cc1 (stereo not given)	-1	·	0	·	-2	6	·	·
Nc1nnc(-c2ccncc2)s1	0	52*	0	9	4	-7	5	-1
Cc1cc2nc(-c3cccnc3SCC(=O)NCc3ccco3)[nH]c2cc1C	1	40*	-1	17	3	-14	3	-3
Cc1nc2ccc([N+](=O)[O-])cc2c(=O)n1Cc1ccccc1Br	0	5	1	19	0	-3	·	·
Cc1ccc(-n2nc3ccc(N)cc3n2)c(C)c1	0	100*	4	20	-3	-8	+	+
N#Cc1c2c(c(NCCCN3CCOCC3)n3c1nc1ccccc13)CCC2	3	27*	-129	14	-1	6	52*	60*
Cc1ccc(F)cc1C(=O)N1CCCCC1c1cc(C(=O)Nc2ccccc2)no1 (stereo not given)	·	5	·	3	·	·	·	·
CCN1C[C@]2(COC(=O)c3ccccc3N)CC[C@H](OC)C34[C@@H]5C[C@H]6[C@H](OC)[C@@H]5[C@](O)(C[C@@H]6OC)[C@@](O)([C@H]13)[C@@H](OC)[C@@H]42	2	43*	-2	2	?	7	59*	39*
Cc1ccc[n+](-c2[nH]c(=O)sc2/C=N/N=C(\[O-])CCn2c3ccccc3c3ccccc32)c1	-1	-4	0	21	-5	3	·	·
CCc1cc(=O)oc2cc(C)cc(OC(C)C(=O)NCc3cccnc3)c12 (stereo not given)	-3	105*	-1	-4	2	7	+	154*
Cc1oc2cc(O)ccc2c(=O)c1Oc1ccc2ccccc2c1	-1	111*	6	4	8	-13	53*	38*
CCC(=O)Nc1ccc2c(c1)nc1n2CCN(C2CCCCC2)C1	4	62*	0	3	-4	2	92*	91*
N#Cc1nc(-c2ccco2)oc1NCCCn1ccnc1	0	60*	1	2	-13	3	121*	93*
